Records with an inconclusive call do not appear. Activity calls are given as the source filed them. Calls come from the whole dose curve; as a rule, active = well fitted inhibition curve with a large enough effect; inconclusive = small, poorly fitted or top-dose-only effect; inactive = flat fitted curve, though single readings scatter.
Each molecule was assayed against Calcium and integrin-binding protein 1 (Homo sapiens) (UniProt Q99828) (assay: Primary qHTS for Identification of Calcium Integrin Binding Protein 1 (CIB1) Competitor (AID 1508620;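 note: GST tagged CIB1 binding a fluorescein labelled alphaIIb integrin peptide tracer; top concentration of the series differs between compounds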)). Conditions: CIB1-GST / FITC-alphaIIb peptide fluorescence polarization; series mostly up to 57.7 µM; activity change, negative = inhibition: at the top concentration.
Calcium and integrin-binding protein 1 (Homo sapiens), sequence (Q99828 whole entry, looked up): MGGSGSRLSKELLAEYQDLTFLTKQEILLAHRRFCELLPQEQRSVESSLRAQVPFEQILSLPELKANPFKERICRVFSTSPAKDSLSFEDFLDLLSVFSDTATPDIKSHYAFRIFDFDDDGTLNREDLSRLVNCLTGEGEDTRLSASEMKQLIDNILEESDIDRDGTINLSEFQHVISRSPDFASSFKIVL
Summary of the method: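 CIB1-GST (1 uM final) and compound incubated 15 min at room temperature before adding FITC-alphaIIb peptide tracer (100 nM final). Competition for binding read by fluorescence polarization (ex 480, em 540) after another 15 min at room temperature.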
With `OC[C@H]1O[C@@H](Oc2cc(O)cc(-c3cc4ccc(O[C@@H]5O[C@H](CO)[C@@H](O)[C@H](O)[C@H]5O)cc4o3)c2)[C@H](O)[C@@H](O)[C@@H]1O` the “activity change, negative = inhibition” value was -3.85% (inactive).
`C=C1Cc2c(Cl)cc3[nH]c4c5c3c2[C@@]2(O)[C@@H]1C[C@@H]2C(C)(C)O[C@H]5C1CC[C@@]2(O)[C@@]35O[C@@H]3[C@H]3OC(C)(C)[C@H]3O[C@H]5CC[C@]2(C)[C@@]41C` (some centres undefined) was tested, and the “activity change, negative = inhibition” value was 3.88% [at 30.2 µM] (inactive).
For `COC(=O)c1[nH]c(=O)c2ccccc2c1-c1ccc[nH]1`, the “activity change, negative = inhibition” value was -4.31% [at 114 µM] (inactive).
With `COc1cc(C)c(C(=O)OC2C(C)OC(OC3CCC(C)C4C3C=C(C)C3/C(C)=C\CC/C(C)=C/C5(C)C=C(C(=O)O)C(C)CC56OC(=O)/C(=C(\O)C34C)C6=O)C(O)C2O)c(OC)c1` (centres undefined) the “activity change, negative = inhibition” value was 26.6% [at 30.2 µM] (inactive).
`CC(=O)OC12CC(C)C(OC(=O)c3ccccc3)C1/C=C(/C)C(OC(=O)c1ccccc1)CC(=O)C(C)(C)/C=C/C(C)C2=O` (centres undefined) was tested, and the “activity change, negative = inhibition” value was -6.51% [at 30.2 µM] (inactive).
In the case of `C[C@@H]1O[C@@H](O[C@H]2[C@H](OC(=O)[C@]34CCC(C)(C)C[C@H]3C3=CCC5[C@@]6(C)CC[C@H](O[C@@H]7O[C@H](CO[C@@H]8OC[C@H](O)[C@H](O)[C@H]8O)[C@@H](O)[C@H](O)[C@H]7O)C(C)(C)C6CC[C@@]5(C)[C@]3(C)C[C@H]4O)OC[C@@H](O)[C@@H]2O)[C@H](O)[C@H](O[C@@H]2OC[C@](O)(CO)[C@H]2O)[C@H]1O[C@@H]1OC[C@H](O)[C@H](O[C@@H]2OC[C@@H](O)[C@H](O)[C@H]2O)[C@H]1O` (some centres undefined), the activity change, negative = inhibition is reported as 2.98% [at 12.4 µM] (inactive).
With `CC(NC(=O)[C@H](Cc1ccccc1)NC(=O)OCc1ccccc1)C(=O)CF` (some centres undefined) the “activity change, negative = inhibition” value was 2.64% [at 114 µM] (inactive).
In the case of `CC1=CCC2C(C)(C)CCCC2(C)C1CC12OC1C(O)C(CO)=CC2O` (centres undefined), the “activity change, negative = inhibition” value is reported as -1.56% (inactive).
For `C=C(C)C1Cc2c(ccc3c2OCC(c2ccc(O)cc2O)C3)O1` (centres undefined), the “activity change, negative = inhibition” value was -7.83% (inactive).
For `C/C=C(\C)C(=O)OC1C(C)C2(O)C3C=C(C)C(=O)C3CC(CO)=CC2C2C(C)(C)C12OC(C)=O` (centres undefined), the “activity change, negative = inhibition” value was -4.5% (inactive).
`COc1c2cc(c(O)c1OC)CCCCC(O)CCc1ccc(O)c-2c1` (centres undefined) was tested, and the “activity change, negative = inhibition” value was -8.66% (inactive).
With `CC(=O)NC1C(OC2CCC3(C)C(CCC4(C)C3CC=C3C5CC(C)(C)CCC5(C(=O)O)C(O)CC34C)C2(C)C)OC(CO)C(O)C1O` (centres undefined) the “activity change, negative = inhibition” value was 3.4% [at 30.2 µM] (inactive).
With `C/C=C/C=C/C(=O)OC1CC/C=C/C(O)C(O)C(CCC)OC1=O` (centres undefined) the “activity change, negative = inhibition” value was 2.99% (inactive).
For `CC(=O)O[C@@H]1C=C2[C@H](CC[C@@]3(C)[C@@]2(O)CC[C@H]2Cc4c([nH]c5ccccc45)[C@@]23C)O[C@@H]1C(C)(C)O`, the “activity change, negative = inhibition” value was 1.49% (inactive).
In the case of `CCC(C)/C=C(C)/C=C/C(=O)C1CCC(O)C(C)(O)C1=O` (centres undefined), the “activity change, negative = inhibition” value is reported as -3.84% [at 114 µM] (inactive).
For `CC(=O)O[C@@H]1CC2C(C)(C)C(=O)C=C[C@]2(C)C2CC[C@]3(C)C(=CC(=O)[C@@H]3c3ccoc3)[C@@]21C` (some centres undefined), the “activity change, negative = inhibition” value was 4.58% (inactive).
With `C=C1C(=O)OC2CC(COC(=O)C(C)C)=C(C(C)CCCOC(C)=O)[C@@H](OC(C)=O)C12` (some centres undefined) the “activity change, negative = inhibition” value was 3.31% (inactive).
With `CC(=O)OC1C(CO)OC(O[C@H]2[C@H](OC(=O)[C@]34CCC(C)(C)C[C@H]3C3=CCC5[C@@]6(C)CC[C@H](O[C@@H]7O[C@H](C(=O)O)[C@@H](O)[C@H](O[C@@H]8OC[C@@H](O)[C@H](O)[C@H]8O)[C@H]7O[C@@H]7O[C@H](CO)[C@H](O)[C@H](O)[C@H]7O)[C@@](C)(C=O)C6CC[C@@]5(C)[C@]3(C)C[C@H]4O)O[C@H](C)[C@H](OC3OC(C)C(OC4OCC(O)C(O)C4O)C(O)C3O)[C@@H]2O)C(O)C1O` (some centres undefined) the activity change, negative = inhibition was 4.08% [at 12.4 µM] (inactive).
In the case of `CC(=O)N[C@H]1[C@H](O[C@H]2CC[C@]3(C)C4CC=C5[C@@H]6CC(C)(C)CC[C@]6(C(=O)O)[C@H](O)C[C@@]5(C)[C@]4(C)CC[C@H]3C2(C)C)O[C@H](CO)[C@@H](O)[C@@H]1O` (some centres undefined), the “activity change, negative = inhibition” value is reported as 3.68% [at 30.2 µM] (inactive).
With `CC(CCO)CCC1C2(C)CCCC(C)(C)C2CC[C@@]1(C)O` (some centres undefined) the “activity change, negative = inhibition” value was 3.29% (inactive).
With `C/C=C(\C)C(=O)OC1CC2C(CC=C3CC(OC4CC(OC)C(OC5CC(OC)C(OC6CC(OC)C(OC7CC(OC)C(OC8CC(OC)C(OC9OC(CO)C(O)C(O)C9O)C(C)O8)C(C)O7)C(C)O6)C(C)O5)C(C)O4)CCC32C)C2(O)CCC(C(C)=O)C12C` (centres undefined) the activity change, negative = inhibition was 0.354% [at 12.4 µM] (inactive).
With `CN1CCCC1Cc1c[nH]c2ccc(CCS(=O)(=O)c3ccccc3)cc12` (centres undefined) the “activity change, negative = inhibition” value was 1.37% [at 114 µM] (inactive).
`CC1OC(OC2CCC3(C)C(CCC4(C)C3C=CC35OCC6(CCC(C)(C)CC63)CCC45C)C2(C)CO)C(OC2OC(CO)C(O)C(O)C2O)C(O)C1OC1OC(CO)C(O)C(O)C1O` (centres undefined) was tested, and the “activity change, negative = inhibition” value was -6.19% [at 30.2 µM] (inactive).
`CCC(C)/C=C(C)/C=C/C1=CC2=C(Cl)C(=O)C(C)(O)C(=O)C2(O)C(OC)O1` (centres undefined) was tested, and the “activity change, negative = inhibition” value was 48% (inactive).
In the case of `COc1ccc(C2COc3cc(O)ccc3C2)c(O)c1OC` (centres undefined), the “activity change, negative = inhibition” value is reported as 4.42% [at 114 µM] (inactive).
`C=C1CC2C3(C)C(O)CC(=O)C(C)(C)C3C(O)C(OC(C)=O)C2(C)C2C(=O)OC(C)(C(=O)OC)C(=O)C12C` (centres undefined) was tested, and the “activity change, negative = inhibition” value was -4.86% (inactive).
`C/C(=C\C(=O)C(C)C1CCC2C3=C(CCC21C)C1(C)CCC(=O)C(C)(C)C1(O)CC3)C(C)(C)O` (centres undefined) was tested, and the “activity change, negative = inhibition” value was -5.71% (inactive).
`C=CCC/C=C/C#CCCCCCCCC[C@H]1C(=O)O[C@H](C)[C@@H]1O` was tested, and the “activity change, negative = inhibition” value was -4.91% (inactive).
With `C/C=C(\C)C1C(C)=CC2CCC(OS(=O)(=O)O)C(C)C2C1/C=C/C=C/C(=O)O` (centres undefined) the “activity change, negative = inhibition” value was 3.42% (inactive).
With `O=C1OC(c2ccc(O)cc2)C(O)=C1Cc1ccccc1` (centres undefined) the “activity change, negative = inhibition” value was -17.6% [at 114 µM] (inactive).
With `CCC(C)/C=C(C)/C=C/C1=CC2=CC(=O)C(C)(O)C(OC(C)=O)C2CO1` (centres undefined) the “activity change, negative = inhibition” value was 12.3% (inactive).
`C=C1C(=O)O[C@@H]2C[C@]3(C)[C@@H](CCC(C)=O)[C@@H]3C[C@H]12` was tested, and the “activity change, negative = inhibition” value was 2.23% [at 114 µM] (inactive).
For `CC1(C)CC[C@]2(C(=O)O[C@@H]3O[C@H](CO)[C@@H](O)[C@H](O)[C@H]3O)[C@H](O)C[C@]3(C)C(=CCC4[C@@]5(C)CC[C@H](O[C@@H]6OC[C@@H](O)[C@H](O)[C@H]6O)[C@@](C)(C(=O)O)C5CC[C@]43C)[C@@H]2C1` (some centres undefined), the “activity change, negative = inhibition” value was 1.01% [at 30.2 µM] (inactive).
`COc1cc(O)c(C(=O)O)c(CCc2ccccc2)c1` was tested, and the “activity change, negative = inhibition” value was -0.0599% [at 114 µM] (inactive).
With `CC(=O)OC1CC2C(C)(C)C(=O)C=CC2(C)C2CC(=O)C3=C(CCC3C3=CC(O)OC3=O)C12C` (centres undefined) the “activity change, negative = inhibition” value was 0.151% (inactive).
For `C=C(C)[C@H]1CC[C@]2(C(=O)O)CC[C@]3(C)C(CCC4[C@@]5(C)CCC(=O)C(C)(C)C5CC[C@]43C)C12` (some centres undefined), the “activity change, negative = inhibition” value was -12.1% (inactive).
In the case of `COC(=O)[C@H](c1ccccc1Cl)N1CCC2SC(=O)C=C2C1` (some centres undefined), the “activity change, negative = inhibition” value is reported as -1.6% [at 114 µM] (inactive).
In the case of `CC1CCCCCCCc2cc(O)cc(O)c2C(=O)O1` (centres undefined), the “activity change, negative = inhibition” value is reported as 0.134% [at 114 µM] (inactive).
`C=C[C@]1(C)C[C@@H](OC(=O)CSC2C[C@H]3CC[C@@H](C2)N3C)[C@]2(C)[C@H](C)CC[C@]3(CCC(=O)[C@H]32)[C@@H](C)[C@@H]1O` (some centres undefined) was tested, and the “activity change, negative = inhibition” value was 0.458% [at 114 µM] (inactive).

From PubChem BioAssay (NCATS)
% is set by controls: 0 for no effect and ±100 for the full control effect.
